PubChem BioAssay AID1362 (SRMLSC, 2008)
Out of some 190,000 compounds screened, about 4,000 (2.1%) were called active. No stated cut-off is given here; in the data, active means inhibition above about 58%; inactive means the rest, inconclusive results apart; tested in S. cerevisiae. Shown is part of a subset that was picked to be rich in actives.

Test: growth inhibition of WT strain, primary screen, mitochondrial fusion inhibitor project, WT and mutant strains, chemical genetic (AID 1362)
Conditions: mitochondrial fusion phenotypic screen, at 10 µM
[1] = WT strain, growth inhibition, stronger effect = higher value

Row | SMILES | inhibition [1] | inhibition (mutant strain inhibition)
1 | Cc1cc(O)c(NC(=O)c2ccc(C)c([N+](=O)[O-])c2)cc1C | -6.28% (inactive) | -4.47%
2 | O=C(CCCn1c(SCC(=O)c2ccc(F)cc2)nc2ccccc2c1=O)NCc1ccco1 | 7.88% (inactive) | 15.5%
3 | Cc1nnc(SC(C(=O)Nc2cc(Cl)cc(Cl)c2)c2ccccc2)[nH]c1=O (stereo not given) | 1.45% (inactive) | 9.8%
4 | CC(C)c1ccc(N2CCN(C(=O)c3ccccc3NC(=O)/C=C(\C(=O)O)c3ccccc3)CC2)cc1 | 71% (active) | 37.8%
5 | CO/N=C/c1cn(-c2ccc(Cl)cc2)nn1 | -5.72% (inactive) | -2.58%
6 | CCOC(=O)c1c(C2CC2)csc1NC(=O)CSCc1c(C)noc1C | -0.08% (inactive) | 6.46%
7 | COC(=O)CNC(=O)c1ccc(OC2CCN(C(=O)C3CC3)CC2)cc1 | 1.17% (inactive) | 10.2%
8 | COCCNC(=O)CCCn1c(=O)c2ccccc2n(Cc2cccc([N+](=O)[O-])c2)c1=O | 5.52% (inactive) | 6.42%
9 | C=CCNC(=S)NNC(=O)COc1c(Cl)cc(Cl)cc1Cl | 67.1% (active) | 29.7%
10 | N/C(=N\OC(=O)CCCC(=O)O)c1ncc(C(F)(F)F)cc1Cl | 9.89% (inactive) | 9.98%
11 | CCOC(=O)c1cnc(-c2ccccc2)nc1Oc1ccc(C)cc1 | 21.7% (inactive) | -24.7%
12 | C/C(=N\NC(=S)NC(C)C)c1ccc(C(C)(C)C)cc1 | 70.2% (active) | 59%
13 | O=C(O)Cc1ccc(NCc2ccccc2Cl)cc1 | 2.97% (inactive) | -2.38%
14 | CN(NC(=O)C1CC(=O)N(c2ccccc2)C1)C1=NS(=O)(=O)c2ccccc21 (stereo not given) | -6.62% (inactive) | 8.77%
15 | Cc1cc(C)c2nc(NC(=O)c3ccc4c(c3)OCO4)sc2c1 | 14.1% (inactive) | -21.7%
16 | O=C(COc1ccccc1[N+](=O)[O-])NC1CC1 | -0.95% (inactive) | 8.16%
17 | Cc1ccccc1NC(=O)CNc1ccccc1N1CCCCC1 | 67.2% (active) | 13.6%
18 | CCc1cccc(C)c1NC(=S)N(CCCN1CCN(C)CC1)Cc1cccs1 | 4.55% (inactive) | 8.76%
19 | CC(C)C(=O)Nc1oc(-c2ccccc2)cc1C#N | 8.16% (inactive) | -3.13%
20 | CCc1ccccc1NC(=O)/C(=C/c1ccccc1)c1ccccc1 | 64.8% (active) | 9.35%
21 | CC(C)C(=O)NCc1cc(-c2ccc(Cl)cc2)no1 | 1.64% (inactive) | -1.57%
22 | CCC1(C)Cc2c(sc3nc(SC)nc(N)c23)CO1 (stereo not given) | -20.9% (inactive) | -10.7%
23 | CCn1nccc1C(=O)Nc1ccc(S(=O)(=O)NC23CC4CC(CC(C4)C2)C3)cc1 | 64% (active) | -11.7%
24 | CCCC(=O)Nc1nnc(-c2ccccc2)o1 | -6.78% (inactive) | 13.2%
25 | CN(CCC#N)c1ncnc2scc(-c3ccccc3)c12 | 23.5% (inactive) | 28.2%
